# Results from PubChem BioAssay (NCATS).
# Results filed as inconclusive are left out. A call without a number means that no potency is given here. Calls of active or inactive are those of the source. The call rests on the fitted dose curve; in most records, active means well fitted curve in the direction sought with a large enough effect; inconclusive means small, poorly fitted or top-dose-only effect, or another doubt; inactive means no such curve, though single readings can be large; an effect the other way counts as inactive or inconclusive.
# How the values were obtained:
# [1] = target: Phenylethanolamine N-methyltransferase (Homo sapiens) (UniProt P11086); test: Confirmatory Screen for Target Class Profiling of Small Molecule Inhibitors of Methyltransferases (AID 1745852); conditions: MTase-Glo luminescence, SAH detection, recombinant enzyme; measured here: PNMT max response; stronger effect = lower value
# [2] = target: Metallo-beta-lactamase type 2 (Klebsiella pneumoniae) (UniProt C7C422); test: qHTS to identify inhibitors of the New Delhi Metallo-beta-lactamase (NDM): assay validation screen against the NCATS LOPAC Collection (AID 1794843); conditions: NDM-1 enzyme, nitrocefin hydrolysis, absorbance 485 nm; series mostly up to 38.4 µM
# Method in brief: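 Absorbance at 485 nm from nitrocefin turnover (50 uM solution added), read at plateau, gives the read-out. Compounds in DMSO were incubated first with 2 nM final NDM-1 in pH 7.0 HEPES buffer containing 1 uM ZnSO4 and 0.01% Tween20.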
# [3] = target: Glutathione peroxidase 1 (Homo sapiens) (UniProt P07203); test: Primary qHTS Assay for Inhibitors of Recombinant Selenoprotein Glutathione Peroxidase 1 (GPX1) (AID 1845191); conditions: recombinant GPX1, GR-coupled NADPH fluorescence, 15 min; series mostly up to 48.8 µM; further: nearly all actives have a fitted effect of over 65% in size
# Method in brief: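 GPX1 10 nM, GR 100 nM, GSH 1 mM, NADPH 0.5 mM, CHP 0.5 mM (final). 30-min cpd preincubation, RT. Ex340/Em450 read t=0, t=15 min.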
# [4] = target: Phospholipid hydroperoxide glutathione peroxidase GPX4 (Homo sapiens) (UniProt P36969); test: Primary qHTS Assay for Inhibitors of Recombinant Selenoprotein Glutathione Peroxidase 4 (GPX4) (AID 1845192); conditions: recombinant GPX4, GR-coupled NADPH fluorescence, 15 min; series mostly up to 50 µM; further: nearly all actives have a fitted effect of over 65% in size
# Method in brief: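 qHTS, GR-coupled: GPX4 200 nM + cpd 30 min RT → GSH 1 mM, NADPH 0.5 mM, GR 100 nM → CHP 0.5 mM start; fluor 340/450 at t0 and t15 min; no-enzyme wells as control.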
# [5] = Viability counterscreen for antagonist of constitutive androstane receptor (CAR) against the NCATS DSHEA and TCM libraries (AID 1794837); conditions: CAR reporter cell line viability counterscreen, qHTS; series mostly up to 40 µM;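 further: compound exposure lasted 24 h before viability reading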
# Method in brief: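 Cell viability, CellTiter-Fluor, Ex/Em 405/540 nm, 1 h at 37C. HepG2-CYP2B6-hCAR, 2,500 cells/well; cpds + CITCO 48 uM final (antagonist mode), 24 h, 37C/5% CO2.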
# [6] = Viability counterscreen for agonist of constitutive androstane receptor (CAR) against the NCATS DSHEA and TCM libraries (AID 1794838); conditions: HepG2 cell viability counterscreen, CAR agonist assay, co-treated with 0.75 µM CAR antagonist; series mostly up to 40 µM
# Method in brief: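 Viability by CellTiter-Fluor fluorescence, 405/540 nm, after 1 h at 37C. HepG2-CYP2B6-hCAR cells were exposed 24 h to test substances in presence of 0.75 uM PK11195 (final).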
# [7] = target: Nuclear receptor subfamily 1 group I member 3 (Homo sapiens) (UniProt Q14994); test: Primary qHTS for agonist of constitutive androstane receptor (CAR) against the NCATS DSHEA and TCM libraries (AID 1794839); conditions: CAR agonist reporter cells, qHTS luminescence, CAR antagonist co-added at 0.75 µM; series mostly up to 40 µM;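 further: HepG2 cells expressing human CAR with a CYP2B6 reporter plus PK11195 antagonist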
# Method in brief: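 Luminescence from ONE-Glo luciferase was the agonist read-out in HepG2-CYP2B6-hCAR cells exposed 24 h to test substances. Wells also held the CAR antagonist PK11195 at 0.75 µM final. Viability was by CellTiter-Fluor fluorescence.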
# [8] = HepG2 viability counterscreen (readout 2: ATP content) against the NCATS DSHEA and TCM libraries (AID 1794840); conditions: ATP content luminescence; series mostly up to 27.3 µM
# Method in brief: (§1)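 1,000 HepG2 cells/well, 4 h attach; compounds ~24 h, 37C/5% CO2. Readout 1: GF-AFC 25 uM final, 30 min, fluorescence 380/510 nm. Readout 2: CellTiter-Glo, 30 min RT, luminescence.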
# [9] = HepG2 viability counterscreen (readout 1: protease activity) against the NCATS DSHEA and TCM libraries (AID 1794841); conditions: qHTS concentration series; series mostly up to 27.3 µM;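 further: cells exposed to compounds for about 24 h before the protease read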
# Method in brief: as §1
# [10] = target: Cytochrome P450 3A4 (Homo sapiens) (UniProt P08684); test: qHTS for inhibitors of CYP3A4 against the NCATS DSHEA and TCM libraries (AID 1919971); conditions: recombinant CYP3A4 enzyme activity, luminescence qHTS; series mostly up to 34.1 µM;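 further: inhibition lowers luminescence from luciferin made by CYP3A4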
# Method in brief: (§2)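 Substances were tested against enzyme with a pro-luciferin substrate; minus-enzyme wells served as background. After NADPH-initiated oxidation (30-45 min, RT), light was generated with P450-Glo reagent.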
# [11] = target: Cytochrome P450 2D6 (Homo sapiens) (UniProt P10635); test: qHTS for inhibitors of CYP2D6 against the NCATS DSHEA and TCM libraries (AID 1919972); conditions: CYP2D6 enzymatic inhibition, luminescence qHTS; series mostly up to 34.1 µM
# Method in brief: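 qHTS, concentration–response format with most substances from 19.5 nM. CYP2D6 + pro-luciferin substrate, 15 min with compound, then 1x NADPH regen, 30–45 min RT dark. Glo detection 30 min, luminescence. Quinidine control.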
# [12] = target: Cytochrome P450 2C19 (Homo sapiens) (UniProt P33261); test: qHTS for inhibitors of CYP2C19 against the NCATS DSHEA and TCM libraries (AID 1919974); conditions: CYP2C19 enzyme inhibition, luminescence qHTS;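 further: luminescence from luciferin released by CYP2C19 oxidation of a pro-luciferin substrate; potency means the concentration at half of the fitted maximal effect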
# Method in brief: as §2
# [13] = KB-3-1 P-gp reporter qHTS against the NCATS DSHEA and TCM libraries (AID 1919975); conditions: KB-3-1 parental cells, CellTiter-Glo luminescence viability, 72 h; series mostly up to 26.1 µM
# Method in brief: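 CellTiter-Glo luminescence viability readout; KB-3-1 parental cells, 500/well, attached ~4 h, then compound for ~72 h, 37C, 5% CO2. Bortezomib intraplate control.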
# [14] = qHTS Counterscreen for compound interference against the NCATS DSHEA and TCM libraries (AID 1919978); conditions: firefly luciferase detection reagent interference, luminescence;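 further: compounds preincubated with 1 µM D-luciferin or buffer before detection reagent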
# Method in brief: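 Luminescence counterscreen for detection-kit interference: compounds at 19.5 nM–39.8 uM final, 15 min RT with 1 uM D-luciferin or buffer only; detection reagent added, 30 min RT, then read.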
# [15] = NCATS anti-infectives library activity on HEK293 viability as a counter-qHTS vs the C. elegans viability qHTS (AID 1745854); conditions: HEK293 viability counter-screen; series mostly up to 41.8 µM
# Method in brief: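 CellTiter-Glo luminescence, read on a CCD imager, scored viability of HEK293 cells after 24 hr compound exposure at 37C. Library tested in several concentrations, 1:5 steps, up to 41.7 uM; digitonin served as control.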
# Chain of Phospholipid hydroperoxide glutathione peroxidase GPX4 (Homo sapiens) (P36969 whole entry, looked up): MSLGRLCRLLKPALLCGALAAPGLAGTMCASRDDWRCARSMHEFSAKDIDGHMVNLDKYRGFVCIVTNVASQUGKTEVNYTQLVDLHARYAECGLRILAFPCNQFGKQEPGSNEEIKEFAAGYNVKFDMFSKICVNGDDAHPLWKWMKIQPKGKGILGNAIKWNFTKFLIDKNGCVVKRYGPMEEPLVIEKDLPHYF
# Chain of Glutathione peroxidase 1 (Homo sapiens) (P07203 whole entry, looked up): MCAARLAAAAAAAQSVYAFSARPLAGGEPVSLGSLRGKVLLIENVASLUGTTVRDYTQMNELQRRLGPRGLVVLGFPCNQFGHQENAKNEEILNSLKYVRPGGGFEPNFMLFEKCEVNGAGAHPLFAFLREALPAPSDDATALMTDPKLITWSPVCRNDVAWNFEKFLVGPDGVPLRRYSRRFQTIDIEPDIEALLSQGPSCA
# Chain of Metallo-beta-lactamase type 2 (Klebsiella pneumoniae) (C7C422 whole entry, looked up): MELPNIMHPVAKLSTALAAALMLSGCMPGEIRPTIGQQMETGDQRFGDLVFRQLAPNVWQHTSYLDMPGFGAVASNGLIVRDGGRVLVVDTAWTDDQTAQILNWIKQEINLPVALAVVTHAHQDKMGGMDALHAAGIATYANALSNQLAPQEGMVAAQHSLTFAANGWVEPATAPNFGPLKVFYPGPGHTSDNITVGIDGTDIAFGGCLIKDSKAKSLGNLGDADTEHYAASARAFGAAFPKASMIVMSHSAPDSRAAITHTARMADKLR
# Chain of Phenylethanolamine N-methyltransferase (Homo sapiens) (P11086 whole entry, looked up): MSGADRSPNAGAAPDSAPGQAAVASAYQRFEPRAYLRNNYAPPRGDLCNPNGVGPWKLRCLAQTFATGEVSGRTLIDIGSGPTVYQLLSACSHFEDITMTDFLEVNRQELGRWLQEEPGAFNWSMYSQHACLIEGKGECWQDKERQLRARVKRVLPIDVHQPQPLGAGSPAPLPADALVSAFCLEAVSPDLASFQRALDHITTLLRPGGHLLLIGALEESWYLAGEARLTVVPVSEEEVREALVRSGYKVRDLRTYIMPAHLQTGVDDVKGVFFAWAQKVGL
# Chain of Cytochrome P450 2C19 (Homo sapiens) (P33261 whole entry, looked up): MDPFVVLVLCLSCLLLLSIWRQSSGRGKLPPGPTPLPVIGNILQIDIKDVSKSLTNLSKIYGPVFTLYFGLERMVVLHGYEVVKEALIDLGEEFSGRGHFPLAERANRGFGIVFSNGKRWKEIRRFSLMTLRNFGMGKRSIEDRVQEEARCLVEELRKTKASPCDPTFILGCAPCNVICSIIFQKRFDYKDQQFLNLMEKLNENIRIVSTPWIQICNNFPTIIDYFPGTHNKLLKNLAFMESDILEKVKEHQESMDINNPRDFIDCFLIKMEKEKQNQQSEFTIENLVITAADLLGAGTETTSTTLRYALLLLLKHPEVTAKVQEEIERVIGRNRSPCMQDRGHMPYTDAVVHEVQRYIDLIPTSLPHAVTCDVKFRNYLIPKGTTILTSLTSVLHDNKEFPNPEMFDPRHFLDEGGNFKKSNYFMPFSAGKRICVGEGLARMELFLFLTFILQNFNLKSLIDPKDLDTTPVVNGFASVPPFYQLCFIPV
# Chain of Cytochrome P450 2D6 (Homo sapiens) (P10635 whole entry, looked up): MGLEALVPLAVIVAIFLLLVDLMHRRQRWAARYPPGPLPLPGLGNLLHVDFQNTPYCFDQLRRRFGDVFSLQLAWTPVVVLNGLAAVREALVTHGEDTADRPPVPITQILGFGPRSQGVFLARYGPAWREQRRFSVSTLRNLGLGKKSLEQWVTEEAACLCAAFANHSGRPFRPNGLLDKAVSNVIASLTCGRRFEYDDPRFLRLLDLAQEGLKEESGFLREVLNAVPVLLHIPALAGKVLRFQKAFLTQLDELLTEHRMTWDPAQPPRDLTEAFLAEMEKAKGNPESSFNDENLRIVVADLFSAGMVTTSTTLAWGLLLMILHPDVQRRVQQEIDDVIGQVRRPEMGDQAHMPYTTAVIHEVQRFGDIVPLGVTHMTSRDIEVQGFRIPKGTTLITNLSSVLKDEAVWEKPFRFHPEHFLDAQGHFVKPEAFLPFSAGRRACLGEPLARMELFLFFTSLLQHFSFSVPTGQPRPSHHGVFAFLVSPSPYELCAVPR
# Chain of Nuclear receptor subfamily 1 group I member 3 (Homo sapiens) (Q14994 whole entry, looked up): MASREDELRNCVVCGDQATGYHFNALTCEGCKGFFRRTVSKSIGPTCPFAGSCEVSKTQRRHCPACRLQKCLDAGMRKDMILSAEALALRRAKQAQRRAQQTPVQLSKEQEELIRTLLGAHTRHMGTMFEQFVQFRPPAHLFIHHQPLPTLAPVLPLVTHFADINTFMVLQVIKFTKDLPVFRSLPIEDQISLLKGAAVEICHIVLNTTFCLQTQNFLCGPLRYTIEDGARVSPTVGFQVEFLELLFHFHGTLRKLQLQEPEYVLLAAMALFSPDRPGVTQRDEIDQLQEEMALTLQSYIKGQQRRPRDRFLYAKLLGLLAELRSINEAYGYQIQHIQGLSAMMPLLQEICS
# Chain of Cytochrome P450 3A4 (Homo sapiens) (P08684 whole entry, looked up): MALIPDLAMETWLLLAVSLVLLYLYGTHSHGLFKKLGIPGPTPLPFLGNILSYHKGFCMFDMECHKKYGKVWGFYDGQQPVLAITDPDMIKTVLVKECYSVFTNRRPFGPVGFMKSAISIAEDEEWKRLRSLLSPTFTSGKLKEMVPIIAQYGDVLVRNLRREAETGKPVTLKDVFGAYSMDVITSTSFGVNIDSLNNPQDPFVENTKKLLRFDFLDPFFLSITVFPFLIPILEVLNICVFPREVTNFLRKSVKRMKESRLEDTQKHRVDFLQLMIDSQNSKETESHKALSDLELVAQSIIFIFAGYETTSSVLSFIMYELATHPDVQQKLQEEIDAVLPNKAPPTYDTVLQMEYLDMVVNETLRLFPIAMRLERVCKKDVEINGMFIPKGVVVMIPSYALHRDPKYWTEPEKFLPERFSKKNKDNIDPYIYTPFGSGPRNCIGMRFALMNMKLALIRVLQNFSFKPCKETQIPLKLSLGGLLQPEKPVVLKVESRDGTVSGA
compound,measurement,setting,value
O=C(O)CNC(=O)C(CS)Cc1ccccc1 (configuration not stated),activity,[1],8.57%
same,Potency,[2],inactive
same,Potency,[3],inactive
same,Potency,[4],inactive
O=C(c1cc(O)c(O)c([N+](=O)[O-])c1)c1ccccc1F,activity,[1],-23.2%
same,Potency,[2],inactive
same,Potency,[3],inactive
O=C(O)c1cc(O)c(O)c(O)c1,outcome,[5],inactive
same,outcome,[6],inactive
same,outcome,[7],inactive
same,outcome,[8],inactive
same,outcome,[9],inactive
same,Potency,[4],inactive
same,outcome,[10],inactive
same,outcome,[11],inactive
same,Potency,[12],3.55 µM (active)
same,outcome,[13],inactive
same,max response,[14],-2.87% (inactive)
COc1cc(/C=C/C(=O)CC(=O)/C=C/c2ccc(O)c(OC)c2)ccc1O,activity,[1],9.5%
same,outcome,[15],inactive
same,Potency,[3],inactive
CC(C)(C=O)Cc1cc(C(C)(C)C)c(O)c(C(C)(C)C)c1,activity,[1],-4.11%
same,Potency,[2],inactive
same,Potency,[3],inactive
same,Potency,[4],inactive
O=C1C(SCCO)=C(SCCO)C(=O)c2ccccc21,activity,[1],-72.3%
same,Potency,[2],inactive
same,Potency,[4],inactive
CNc1ncnc2c1ncn2[C@@H]1O[C@H](CO)[C@@H](O)[C@H]1O,outcome,[15],inactive
same,Potency,[2],inactive
same,Potency,[3],inactive
same,Potency,[4],inactive
